These results are taken from PubChem BioAssay AID2314 (National Center for Advancing Translational Sciences (NCATS), 2010).

Where “and” joins values, the source holds several entries; their conditions need not be identical. Equal values may be shown once. Among all 300,000 compounds or so, about 37,000 (12%) were called active. This is one part of a sample in which actives are shown more often than they occur. Values without a mark were called inactive. No stated cut-off is given here; in the data, active means max response mostly above about 13% (no sharp cut-off); inactive means mostly below about 14%.

This experiment can be described thus: Cycloheximide Counterscreen for Small Molecule Inhibitors of Shiga Toxin. Further: read at 38.3 µM for the half of the compounds with a filed dose; 0% is about no effect. To be noted: cell reporter, cycloheximide protein synthesis inhibition counterscreen; stronger effect = higher value.
For `CCOc1ccc2c(c1)c(=O)c(S(=O)(=O)c1ccc(C)cc1)cn2CC`, the max response was -0.573%.

`Cc1cccc(Nc2nc(-c3ccccc3)cs2)n1`: the max response was 56.2% (active).

Take `COc1ccc(/C=N/NS(=O)(=O)c2ccc(NC(C)=O)cc2)cc1`: the max response is -2.62%.

For `Cc1ccc(S(=O)(=O)N2CC(C)N(S(C)(=O)=O)C2)cc1` (stereo not drawn), the max response was -4.88%.

For the molecule `CCOC(=O)c1cnc(Nc2nc3ccccc3o2)nc1CSC(=S)N1CCCCC1`, the max response is 10.5%.

Turning to `O=C(Nc1ccccc1Cl)Nc1cccc2cccnc12`, the max response is 31.2% (active).

`COc1ccc(C(C)C)cc1S(=O)(=O)Nc1ncn[nH]1`: the max response is -4.29%.

As to `CC(C)CC(=O)Nc1ccc(Cc2ccncc2)cc1`, the max response was -2.52%.

For `C=CCN(CC=C)S(=O)(=O)c1ccc(C(=O)Nc2nc3c(s2)CCc2ccccc2-3)cc1`, the max response was -6.15%.

On to `CC(=O)Nc1cccc(/C(C)=N/NC(=O)c2c(-c3ccccc3Cl)noc2C)c1`, for which the max response was 0.404%.

Turning to `Cc1c(C)c2ccc(OCC(=O)N3CCC(C(=O)O)CC3)c(C)c2oc1=O`, the max response is -2.07%.

As to `COc1ccc(NC(=O)C(CC(C)C)NC(=O)C2CCC(C)CC2)cc1` (stereo not drawn), the max response is 6.1%.

With `COCCn1c(C)cc(C2=NNC(=Nc3ccc(F)cc3)SC2)c1C`, the max response was 31.2% (active).

As to `Cc1cccc(NC(=S)N2CCCC(c3nc4ccccc4[nH]3)C2)c1` (stereo not drawn), the max response is 2.24%.

For `CCc1cccc(NC(=O)C2CCCN(S(=O)(=O)c3ccc4[nH]c(=O)ccc4c3)C2)c1` (stereo not drawn), the max response was 14.1%.

With `CCCCn1c(SCC(=O)N2CCOCC2)nc2c1c(=O)n(C)c(=O)n2C`, the max response is -6.86%.

For `Cc1ccc2nc(-c3ccc(NC(=O)CN(C)S(=O)(=O)c4ccccc4)cc3)sc2c1`, the max response was 41.9% (active).

In the case of `Cc1ccsc1/C=N/Nc1ccc(Cl)nn1`, the max response is 14% (active).

For the molecule `CCn1nc(C(=O)OCC(=O)N2c3ccccc3CC2C)c2ccccc2c1=O` (stereo not drawn), the max response is -2.9%.

Regarding `O=C(Nc1ccccc1N1CCOCC1)c1ccc(OCc2cscn2)cc1`, the max response is -3.59%.

On to `COc1cc(/C=C2\SC(=O)NC2=O)ccc1OCc1ccc(Cl)nc1`, for which the max response is -3.18%.

`COC(=O)Cc1[nH]n(-c2nc3ccccc3s2)c(=O)c1C(C)=Nc1ccc(OC)cc1`: the max response is 38.2% (active).

On to `Cc1ccccc1CN1C(=O)c2ccccc2Sc2ccc(C(=O)NCCCN3CCOCC3)cc21`, for which the max response is -3.67%.

For `C=Cn1cc[n+](CC(=O)c2ccc(OC)c(OC)c2)c1`, the max response is -1.55%.

As for `COc1ccc2oc(=O)cc(-c3cc4ccccc4o3)c2c1`, the max response was 4.74%.

Consider `CCN(C(=O)c1ccc(Br)cc1)c1ccccc1`, for which the max response is -3.18%.

`COc1ccc(/C=C2\SC(=O)N(CCC(=O)NC3CCS(=O)(=O)C3)C2=O)cc1` (stereo not drawn): the max response was 27.8% (active).

In the case of `O=C(COC(=O)CSc1nnc(-c2ccc(Cl)cc2)o1)Nc1cc(Cl)cc(Cl)c1`, the max response is -1.68%.

As to `COC(=O)c1ccccc1NC(=O)C1CCN(C(=O)N2CCOc3ccccc32)CC1`, the max response was 0.401%.

As to `CCOC(=O)NN1C(=O)c2ccccc2NC1c1ccccc1O` (stereo not drawn), the max response was -0.209%.

Regarding `COc1nc(NC2CCCCC2)nc(N2CCCCCC2)n1`, the max response was 8.36%.

`O=C(CCNS(=O)(=O)c1cccs1)N1CCN(c2ccc(F)cc2)CC1`: the max response is -5.58%.

For `O=S(=O)(c1ccccc1)c1nc(Cc2ccccc2)oc1N1CCOCC1`, the max response is -5.23%.

Regarding `CCc1nnc(NC(=O)CCN(c2ccc(C)cc2)S(=O)(=O)c2ccccc2)s1`, the max response is -1.73%.

Take `CNC(=O)c1nnc(Cc2ccc(Cl)cc2)o1`: the max response is 11.5%.

For the molecule `COc1ccc(N2CC(C(=O)N[C@@H](C)C(=O)N3CCCCC3)CC2=O)cc1` (stereo partly drawn), the max response is -0.721%.

Regarding `NC1=NC[C@@H](Cc2ccc(O)cc2)N1CC1CCCCC1`, the max response was -4.36%.

Turning to `COC(=O)c1ccc([C@@H](O)[C@H](C)C(=O)CC(=O)OC(C)(C)C)cc1`, the max response was 16.5% and 4.37%.

Turning to `Cc1ccc(C)c(NC(=O)CSc2nc3c(oc4ccccc43)c(=O)n2-c2ccccc2)c1`, the max response is 0.718%.

Take `Cc1cccc(NC(=S)NCCN(C2CCCCC2)C2CCCC2)c1`: the max response is -7.35%.

With `O=c1c2ccccc2nc2n1C(CSCc1ccccc1)CS2` (stereo not drawn), the max response was -1.46%.

Take `Cc1cc(NC(=O)Nc2c[nH]c(=O)[nH]c2=O)ccc1Br`: the max response was 9%.

`CS(=O)(=O)N(CC(=O)N/N=C/c1ccccn1)c1ccc(Oc2ccccc2)cc1`: the max response is 8.35%.

For `O=C(Cc1coc2ccc3ccccc3c12)NCc1cccs1`, the max response was 11.8% (active).

As for `Cc1cccc(C(=O)OCC(=O)Nc2ccc(F)cc2)c1`, the max response was 10% (active).

Take `O=C(Nc1nc2cc3c(cc2s1)OCCO3)c1cccc(S(=O)(=O)N2CCOCC2)c1`: the max response is -5.43%.

In the case of `COc1cc(C(=S)N2CCOCC2)ccc1O`, the max response is -0.128%.

Take `CC(=O)Nc1cccc(-c2nc3ccccc3s2)c1C`: the max response was 23.7% (active).

On to `Cc1ccc(CC(=O)Nc2cccc(C#N)c2)cc1`, for which the max response was 14.1%.

Consider `COc1cc(OC)c2c(C)cc(=O)oc2c1C(CCN1CCCCC1)c1ccc(N(C)C)cc1` (stereo not drawn), for which the max response was -1.45%.

As for `CN(C)Cc1ccc(F)cc1Sc1cc(Cl)ccc1Cl`, the max response was -1.42%.

Regarding `Cc1ccnc(Nc2nc3ccccc3s2)n1`, the max response was 55.1% (active).

Take `CCc1ccc2oc(=O)cc(CN3CCCCC3C)c2c1` (stereo not drawn): the max response is 10.3%.

For the molecule `CCOc1ccc(N(CC(=O)Nc2cccc(OC)c2)S(C)(=O)=O)cc1`, the max response was 27.2% (active).

As to `CC1CCc2sc3nc(N4CCN(CCO)CC4)n4ncnc4c3c2C1` (stereo not drawn), the max response is 22.8% (active).

`O=C(O)Cn1c(Cc2ccccc2)nc2ccccc21`: the max response was 1.69%.

For `CCC(=O)Nc1ccc(C(=O)Nc2ccc3c(c2)C(=O)N(CC2CCCO2)C3=O)cc1` (stereo not drawn), the max response is -2.89%.

In the case of `COc1cccc2cc(-c3cc(=O)oc4cc(C)c(O)cc34)oc12`, the max response was 8.46%.

Take `CN(c1ccccc1)S(=O)(=O)c1ccc2[nH]c(=O)[nH]c2c1`: the max response is -2.46%.

As for `CCN(CC)P(=O)(Nc1ccc(SC(F)F)cc1)c1ccc(N(C)C)cc1NC(=O)c1ccco1` (stereo not drawn), the max response was 11.5%.

Consider `COc1ccc(/C=C2\CCc3ccccc3C2=O)c(OC)c1OC`, for which the max response is 35.6% (active).

In the case of `COc1ccc(CCNC(=O)CN2C(=O)CCSc3ccccc32)c(OC)c1`, the max response was -1.78%.

As to `CC(=O)OCc1cc2cc(C)ccc2[nH]c1=O`, the max response is -2.45%.
